From PubChem BioAssay (EPA / NIEHS)
Records with an inconclusive call do not appear. The source made the active and inactive calls. How the source made its calls: active means hit-call score of the fitted dose curve at least 0.9, where 1 is the maximum; inconclusive means response in the unintended direction; inactive means score below 0.9.

Experiment: Tanguay_ZF_120hpf_SWIM_legacy: (Legacy) Oregon State University Tanguay Lab 120 Hour Post-fertilization zebrafish Assay for Swim Bladder Malformation (AID 2283654);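 further: swim bladder malformation in each larva scored yes or no under brightfield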
Procedure: Tanguay_ZF_120hpf_legacy is a whole embryo, multiplexed endpoint assay using zebrafish larvae exposed for 120 hours post fertilization on a 96-well plate.Tanguay_ZF_120hpf_SWIM_legacy is one of one assay component(s) measured or calculated from the Tanguay_ZF_120hpf_legacy assay. It is designed to make measurements of zebrafish development as detected with brightfield microscopy of developing zebrafish embryos.Data from the assay component Tanguay_ZF_120hpf_SWIM_legacy was analyzed into 1 assay endpoints. This assay endpoint, Tanguay_ZF_120hpf_SWIM_legacy, was analyzed in the positive analysis fitting direction relative to DMSO as the negative control and baseline of activity. Using a type of morphology reporter, gain-of-signal activity can be used to understand changes in developmentals as they relate to the whole embryo. To generalize the intended target to other relatable targets, this assay endpoint is annotated to the zebrafish development intended target family, where the subfamily is swim bladder morphogenesis.
Zebrafish husbandry: Tropical 5D wild-type adult zebrafish were housed in at an approximate density of 1000 per 100 gallon tank at the Sinnhuber Aquatic Research Laboratory, Oregon State University, Corvallis, OR. Each tank was kept at standard laboratory conditions of 28C on a 14-h light/10-h dark photoperiod in fish water consisting of reverse osmosis water supplemented with a commercially available salt (Instant Ocean). Spawning funnels were placed into the tanks the night prior, and embryos were collected and staged. To increase bioavailability, the chorion was enzymatically removed using pronase (63.6mg/ml, >/= 3.5U/mg, Sigma-Aldrich: P5147) at 4 hours post fertilization (hpf) using a custom automated dechorionator.Chemical exposures: Six hpf dechorionated embryos were placed 1 embryo per well in a 96-well plate prefilled with 90 ul of EM using automated embryo placement systems (AEPS). Ten microliters of each row of dilution plate 2 was added to 2 exposure plates. The final DMSO concentration used was 0.64% (vol/vol). Thirty-two embryos were also exposed to 5uM trimethyltin chloride (positive control). Plates were sealed to prevent evaporation and foil covered to reduce light exposure and kept in a 28C incubator. Embryos were statically exposed until 120 hpf. At 24 hpf, embryos were assessed for photomotor response using a custom photomotor response analysis tool (PRAT) and for developmental toxicity endpoints (MO24: mortality at 24 hpf, DP: developmental progression, SM: spontaneous movement, and NC: notochord distortion). At 120 hpf, locomotor activity was measured using Viewpoint Zebralab and assessed for 18 endpoints. Zebrafish acquisition and analysis program (ZAAP), a custom program designed to inventory, acquire, and manage zebrafish data, was used to collect developmental endpoints as either present or absent (i.e., binary responses were recorded). If mortality occurred for an embryo (at either 24 or 120 hpf), the non-mortality endpoints were not measured.

Compound | outcome | AC50
CC(=NC#N)N(C)Cc1ccc(Cl)nc1 | inactive | 
Cc1cc(C2CC2)nc(Nc2ccccc2)n1 | inactive | 
CC[C@H](C)[C@H]1O[C@]2(C=C[C@@H]1C)C[C@@H]1C[C@@H](C/C=C(\C)[C@@H](O[C@H]3C[C@H](OC)[C@@H](O[C@H]4C[C@H](OC)[C@@H](NC)[C@H](C)O4)[C@H](C)O3)[C@@H](C)/C=C/C=C3\CO[C@@H]4[C@H](O)C(C)=C[C@@H](C(=O)O1)[C@]34O)O2 | inactive | 
CNC(=O)ON=C(SC)C(=O)N(C)C | inactive | 
CC(C1CC1)C(O)(Cn1cncn1)c1ccc(Cl)cc1 (stereo not given) |  | 32.6 µM (active)
C#CCC1=C(C)C(OC(=O)C2C(C=C(C)C)C2(C)C)CC1=O (stereo not given) | inactive | 
CCOP(=S)(OCC)Oc1ccc2c(C)c(Cl)c(=O)oc2c1 | inactive | 
CC1=NNC(=O)N(/N=C/c2cccnc2)C1 | inactive | 
FC(F)C(F)(F)OCC(Cn1cncn1)c1ccc(Cl)cc1Cl (stereo not given) |  | 18.2 µM (active)
CN(C)NC(=O)CCC(=O)O | inactive | 
CCCOc1nn(C(=O)NS(=O)(=O)c2ccccc2C(=O)OC)c(=O)n1C | inactive | 
CN(C)C(=O)Nc1cccc(C(F)(F)F)c1 | inactive | 
CC(Oc1cccc(Cl)c1)C(=O)O (stereo not given) | inactive | 
CC(COc1ccc(Oc2ccccc2)cc1)Oc1ccccn1 (stereo not given) | inactive | 
CC(C)N(C(=O)SCC(Cl)=C(Cl)Cl)C(C)C | inactive | 
CCC(CC)Nc1c([N+](=O)[O-])cc(C)c(C)c1[N+](=O)[O-] | inactive | 
COc1cc(OC)nc(Sc2cccc(Cl)c2C(=O)O)n1 | inactive | 
S=C1NCCN1 | inactive | 
CCOP(=O)(SC(C)CC)N1CCSC1=O (stereo not given) | inactive | 
CCOC(=O)CC(SP(=O)(OC)OC)C(=O)OCC (stereo not given) | inactive | 

Compound | outcome | AC50
O=[N+]([O-])c1cc(C(F)(F)F)c(Cl)c([N+](=O)[O-])c1Nc1ncc(C(F)(F)F)cc1Cl | inactive | 
CCCCSP(=O)(SCCCC)SCCCC | inactive | 
CCC(=NOC/C=C/Cl)C1=C(O)CC(C2CCOCC2)CC1=O (stereo not given) | inactive | 
CN1COCN(Cc2cnc(Cl)s2)C1=N[N+](=O)[O-] | inactive | 
CSc1nc(NC(C)C)nc(NC(C)C)n1 | inactive | 
CC1(C(=O)Nc2ccc(O)c(Cl)c2Cl)CCCCC1 | inactive | 
COc1ccc(C(=CC(=O)N2CCOCC2)c2ccc(Cl)cc2)cc1OC |  | 63.3 µM (active)
CNc1cnn(-c2cccc(C(F)(F)F)c2)c(=O)c1Cl | inactive | 
O=C(O)c1cc(Oc2ccc(C(F)(F)F)cc2Cl)ccc1[N+](=O)[O-] | inactive | 
Nc1nc(N)nc(NC2CC2)n1 | inactive | 
CCCSP(=O)(OCC)Oc1ccc(Br)cc1Cl (stereo not given) | inactive | 
Cc1ccn2nc(S(=O)(=O)Nc3c(F)cccc3F)nc2n1 | inactive | 
CCOP(=S)(Oc1cnc(C(C)(C)C)nc1)OC(C)C (stereo not given) | inactive | 
CSc1nnc(C(C)(C)C)c(=O)n1N | inactive | 
C[N+]1(C)CCCCC1 | inactive | 
C[Si](Cn1cncn1)(c1ccc(F)cc1)c1ccc(F)cc1 | inactive | 
COP(=O)(OC)SCn1c(=O)oc2cc(Cl)cnc21 | inactive | 
CCNc1nc(Cl)nc(NC(C)(C)C#N)n1 | inactive | 
CC(C)=CC1C(C(=O)OCN2C(=O)C3=C(CCCC3)C2=O)C1(C)C (stereo not given) | inactive | 
CSC1=N[C@@](C)(c2ccccc2)C(=O)N1Nc1ccccc1 | inactive | 
